# Inconclusive results are not listed. Values without a mark were called inactive. Calls of active or inactive are those of the source. Calls follow the shape of the dose curve; as a rule, active = well fitted activation curve with a large enough effect in the repeat runs; inconclusive = weak or mixed curves; inactive = flat fitted curve, though single readings scatter.
# Molecular target: Nuclear receptor subfamily 1 group I member 2 (Homo sapiens) (UniProt O75469)
# Assay: Human pregnane X receptor (PXR) activation by small molecules, qHTS assay (AID 1346985); also: nearly all actives have a fitted effect of over 40% in size
# Settings: DPX-2 HepG2 CYP3A4-luciferase, 24 h; series mostly up to 38.3 µM; activation: at the top concentration
# Text: National Center for Advancing Translational Sciences [NCATS]
# NIH Chemical Genomics Center [NCGC]
# U.S. Environmental Protection Agency [EPA]
# National Institutes of Environmental Health Sciences [NIEHS]
# National Toxicology Program [NTP]
# The Pregnane X receptor (PXR), a ligand activated nuclear receptor plays a critical role in the regulation of genes involved in drug metabolism and transporters. Activation of PXR may be involved in the unwanted adverse drug-drug interactions. […] Therefore, identification of compounds with the potential for PXR activation can be of importance in improving the efficacy of drugs with less toxicity and avoiding drug-drug interactions.
# DPX-2 (Puracyp, Inc.) cell lines, used for screening against human PXR activation has HepG2 cells co-transfected with a PXR response element and a luciferase construct containing CYP3A4 promoter. Increase in luciferase activity can be used to identify the compounds that activate the PXR pathway.
# DPX-2 cells were dispensed at 2,000 cells per well in 5uL of assay medium into white, solid-bottom 1536-well plates using a Multidrop Combi dispenser (Thermo Scientific). The assay plates were incubated at 37C for 5hr before transferring 23nL of test compounds dissolved in DMSO and positive control via Pintool station (Wako). The assay plates were incubated at 37C for 24hr. Then 5ul One-Glo assay reagent (Promega) was added to each plate by a Flying Reagent Dispenser (FRD, Aurora Discovery) and following 30 min incubation at room temperature, luciferase activity was quantified on a ViewLux plate reader (Perkin Elmer).
# % is scaled to controls: 0 for no effect and ±100 for the full control effect.
Compound,activation,outcome
Cc1cc(O)cc(C)c1Cl,5.34%,
CC1=C(CC(=O)O)c2cc(F)ccc2/C1=C\c1ccc(S(C)=O)cc1 (stereo unspecified),5.33%,
CNC[C@H](O)[C@@H](O)[C@H](O)[C@H](O)CO,-11.2%,
Nc1nc2ncc(CNc3ccc(C(=O)N[C@@H](CCC(=O)O)C(=O)O)cc3)nc2c(=O)[nH]1,0.532%,
COC(=O)c1ccccc1O,2.28%,
CC1Cc2ccccc2N1NC(=O)c1ccc(Cl)c(S(N)(=O)=O)c1 (stereo unspecified),4.79% [at 17.1 µM],
CN(CCOc1ccc(CC2SC(=O)NC2=O)cc1)c1ccccn1 (stereo unspecified),28.1%,
CC(=O)Nc1ccc(C(=O)O)cc1,4.29%,
OC[C@@H](O)[C@H](O)[C@H](O)[C@@H](O)CO,,inactive
CS(=O)(=O)c1ccc([C@@H](O)[C@@H](CO)NC(=O)C(Cl)Cl)cc1,1.27% [at 17.1 µM],
O=C1O[C@H](CO)[C@@H](O)[C@H](O)[C@H]1O,-3.75%,
C[C@@H]1O[C@@H](OC[C@H]2O[C@@H](Oc3c(-c4ccc(O)c(O)c4)oc4cc(O)cc(O)c4c3=O)[C@H](O)[C@@H](O)[C@@H]2O)[C@H](O)[C@H](O)[C@H]1O,-1.29%,
c1ccc2ccccc2c1,4.99%,
O=S(=O)(O)CCS,-3.92%,
C[C@@H](O)[C@H]1C(=O)N2C(C(=O)O)=C(S[C@@H]3CN[C@H](C(=O)N(C)C)C3)[C@H](C)[C@H]12,0.223%,
CC1CC(OC(=O)c2ccccc2O)CC(C)(C)C1 (stereo unspecified),26.2%,
CC1(C)O[C@@H]2C[C@H]3[C@@H]4C[C@H](F)C5=CC(=O)CC[C@]5(C)[C@H]4[C@@H](O)C[C@]3(C)[C@]2(C(=O)CO)O1,1.66% [at 17.1 µM],
C=C1CC[C@H](O)CC1=C/C=C1\CCC[C@]2(C)[C@@H]([C@H](C)/C=C/[C@H](C)C(C)C)CC[C@@H]12,26.7%,
Nc1cc(-c2ccncc2)c[nH]c1=O,-4.12%,
CCOC(=O)[C@H](CCc1ccccc1)N[C@@H](C)C(=O)N1Cc2ccccc2C[C@H]1C(=O)O,6.2%,
NCCNCCNCCNCCN,1.79%,

# Source: PubChem BioAssay (Tox21)
